Here are results for 21 compounds from PubChem BioAssay (NCI).

This is part of a sample that, as a whole, favours compounds with a hit. Of some 79,000 tested, about 15% had one in any assay. Unmarked numbers belong to inactive results. The source made the active and inactive calls. Cut-off read from the data, not from the text of the source: active = growth inhibition above about 70%; inactive = the rest.

Assay [1] can be described thus: NCI Yeast Anticancer Drug Screen. Data for the rad50 strain (AID 155).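 Note: 0% = growth of vehicle-only cultures of the same strain.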 Particulars: S. cerevisiae rad50 strain growth inhibition; at 50.0 µM; active compounds read high. A digest of the protocol: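 Growth of the mutant yeast was measured after compound exposure and referenced to vehicle-treated cultures.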
Assay [2] in a line: NCI Yeast Anticancer Drug Screen. Data for the mec2-1 strain (AID 157). The following applies: S. cerevisiae mec2-1 strain, at 50.0 µM, active compounds read high. Put shortly: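 Yeast mec2-1 mutant treated with compound. Readout: growth inhibition vs vehicle controls.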
Assay [3] in a line: NCI Yeast Anticancer Drug Screen. Data for the sgs1 mgt1 strain (AID 161).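 Note: 0% = growth of cultures given vehicle only.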 The following applies: S. cerevisiae sgs1 mgt1 strain, at 50.0 µM, active compounds read high. Put shortly: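 Test agents were incubated with a DNA-repair-mutant yeast strain. Growth was then read and compared against vehicle-treated controls.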
Assay [4] is described as follows: NCI Yeast Anticancer Drug Screen. Data for the cln2 rad14 strain (AID 165).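 Note: 0% = growth equal to vehicle treated cultures.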 Particulars: S. cerevisiae cln2 rad14 strain, at 50.0 µM, active compounds read high. Put shortly: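 cln2 rad14 yeast strain; compound exposure; growth inhibition read vs vehicle controls.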
Assay [5] is described as follows: NCI Yeast Anticancer Drug Screen. Data for the bub3 strain (AID 167). The following applies: S. cerevisiae bub3 mutant strain, at 50.0 µM, active compounds read high. Put shortly: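 Whole-cell yeast assay. The mutant strain was incubated with compounds, and growth inhibition was determined by comparison with vehicle-treated cells.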
Assay [6] is described as follows: NCI Yeast Anticancer Drug Screen. Data for the mlh1 rad18 strain (AID 175). Particulars: S. cerevisiae mlh1 rad18 strain growth inhibition; at 50.0 µM; active compounds read high. Put shortly:
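Yeast w/ defined DNA-repair lesions; compound exposure; growth vs vehicle controls → % inhibition.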

For the compound `CCOC(=O)N/N=C(\Cc1ccccc1)OCC`, the growth inhibition was 16% in assay [1]; 13.2% in assay [2]; 8.45% in assay [3]; 13.7% in assay [4]; 14.6% in assay [5]; 39.2% in assay [6].
Consider `O=C(O)c1cc(=O)[nH]c(=O)[nH]1`, for which the growth inhibition in assay [1] was -17.6%; in assay [2], 0.05%; in assay [3], -14.9%; in assay [4] it was 7.05%; in assay [5], -6.5%; in assay [6] it was -21.2%.
Take `N#CC1=C(N)N(c2ccccc2)C(c2ccco2)C1(C#N)C#N` (stereo unspecified): the growth inhibition in assay [1] is 4.85%; in assay [2], 13.3%; in assay [3], 9.85%; in assay [4] it was 3.35%; in assay [5], -13.7%; in assay [6], 6.25%.
Turning to `C[n+]1nnn(/N=C\c2ccccc2)c1N`, the growth inhibition was -3.55% in assay [1]; 11.8% in assay [2]; 10.1% in assay [3]; -0.95% in assay [4]; 8.75% in assay [5]; 11.6% in assay [6].
Regarding `O=C(O)c1c(-c2ccccc2)c(=O)[nH]c2ccccc12`, the growth inhibition is -6.8% in assay [1]; 4.05% in assay [2]; -36.8% in assay [3]; 17.1% in assay [4]; 13.2% in assay [5]; 11.1% in assay [6].
Regarding `COc1ccccc1N/N=c1\c2nc3ccccc3nc1n(-c1ccccc1C)c(=S)n2-c1ccccn1`, the growth inhibition in assay [1] is 3.4%; in assay [2] it was 5.1%; in assay [3], 16.3%; in assay [4] it was -0.75%; in assay [5], 0.9%; in assay [6], 8.85%.
With `CN/N=C(\C(=O)Nc1ccc([N+](=O)[O-])cc1[N+](=O)[O-])C1NC(=O)NC1=O` (stereo unspecified), the growth inhibition in assay [1] is 23.8%; in assay [2] it was 20.1%; in assay [3], 1.95%; in assay [4], 5.05%; in assay [5] it was 15.9%; in assay [6], -10.9%.
Regarding `CC1/C(=N/Nc2ccc([N+](=O)[O-])cc2)CC2C3(C)CCC2(C(C)C(=O)O)C(=O)C13` (stereo unspecified), the growth inhibition in assay [1] is 78% (active); in assay [2], 33.4%; in assay [3], 83.5% (active); in assay [4] it was 45.7%; in assay [5] it was 44.8%; in assay [6], 88.7% (active).
`CC(CO)(CO)[N+](=O)[O-]`: the growth inhibition in assay [1] was 19.2%; in assay [2], 9.65%; in assay [3], -5.85%; in assay [4], -46.5%; in assay [5], 6.25%; in assay [6], 19.9%.
As to `COC(=O)C1CSCN1` (stereo unspecified), the growth inhibition in assay [1] was -23.9%; in assay [2], -4.3%; in assay [3], -26.9%; in assay [4], -61.4%; in assay [5] it was -3.5%; in assay [6], -12.8%.
Consider `Nc1nc(=S)c2[nH]cnc2[nH]1`, for which the growth inhibition was -19.6% in assay [1]; -4.95% in assay [2]; -21.4% in assay [3]; -91.7% in assay [4]; 9.55% in assay [5]; -125% in assay [6].
For the compound `C/C(=C1\C(=O)Nc2ccccc21)c1cccnc1`, the growth inhibition was -8.2% in assay [1]; -9.25% in assay [2]; -9.5% in assay [3]; 11.3% in assay [4]; -10.4% in assay [5]; -7.55% in assay [6].
With `N#Cc1ccc(OC(=O)Nc2ccccc2C(F)(F)F)cc1`, the growth inhibition is 2.4% in assay [1]; -18.9% in assay [2]; -5.2% in assay [3]; -2.1% in assay [4]; -14.9% in assay [5]; -0.85% in assay [6].
Consider `CN(C)c1ccc(N=Nc2cc3c4ccccc4ccc3c3ccccc23)cc1`, for which the growth inhibition in assay [1] is 15.1%; in assay [2] it was -10.2%; in assay [3], 23.1%; in assay [4], 1.6%; in assay [5], 9.45%; in assay [6], 23.3%.
In the case of `CCOC(=O)C(=CN(C)c1ccc([N+](=O)[O-])cc1)C(=O)OCC`, the growth inhibition in assay [1] was 0.15%; in assay [2] it was 6.65%; in assay [3], 15.6%; in assay [4], 12.1%; in assay [5], 24.4%; in assay [6] it was 15.5%.
Turning to `CCCCCCCCCC(=O)N/N=C/c1ccccc1O`, the growth inhibition in assay [1] was -4.3%; in assay [2], 12.7%; in assay [3] it was 19.2%; in assay [4] it was -19.1%; in assay [5], 19.9%; in assay [6], 13.8%.
Take `CCOC(=O)COc1c(C)cccc1C`: the growth inhibition in assay [1] was 17.6%; in assay [2], 5.45%; in assay [3], -2.5%; in assay [4] it was 14.8%; in assay [5], 32.5%; in assay [6] it was 12.5%.
As to `Cc1cccc(-n2c(C)nc3[nH]cc(C)c3c2=N)c1`, the growth inhibition in assay [1] is 0.15%; in assay [2] it was 0.65%; in assay [3], 2.05%; in assay [4], -21.9%; in assay [5], 0.55%; in assay [6], 11.1%.
On to `Cc1[nH]nc2c1NC(=O)OC2`, for which the growth inhibition is -3.1% in assay [1]; -1.1% in assay [2]; 1.5% in assay [3]; -23.4% in assay [4]; -8.15% in assay [5]; 2.45% in assay [6].
Consider `O=C(O)c1cccc(NC(=O)C(F)(F)F)c1`, for which the growth inhibition was -1.1% in assay [1]; 1.6% in assay [2]; -18.9% in assay [3]; -29.4% in assay [4]; -6.05% in assay [5]; -2.15% in assay [6].
As to `CCOCCC(C)(OCC)OCC`, the growth inhibition was -11.8% in assay [1]; -36.1% in assay [2]; -7% in assay [3]; 15.7% in assay [4]; -3.65% in assay [5]; -5.3% in assay [6].
